# PubChem BioAssay (Tox21)
# Unmarked numbers belong to inactive results. Calls of active or inactive are those of the source. The call rests on the fitted dose curve.
# Assay: qHTS assay to identify small molecule agonists of the sonic hedgehog signaling (Shh) pathway (AID 1259368);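 further: NIH/3T3-derived 3T3Gli1-Luc cells carrying a stable Gli1-driven firefly luciferase reporter; nearly all actives have a fitted effect of over 15% in size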
# Details: NIH/3T3 Gli1-Luc reporter, luciferase, 24 h, active compounds read high; series mostly up to 92.4 µM; activity change: at the top concentration
# Description: National Center for Advancing Translational Sciences [NCATS]
# NIH Chemical Genomics Center [NCGC]
# U.S. Environmental Protection Agency [EPA]
# National Institutes of Environmental Health Sciences [NIEHS]
# National Toxicology Program [NTP]
# The sonic hedgehog (Shh) pathway is essential for normal embryonic development. Dysregulation of the Shh pathway can cause severe developmental defects in organs. Therefore chemicals that interfere with the pathway are potential developmental toxicants. A cell line designated 3T3Gli1-Luc (DMB/OARSA/CFSAN/FDA, Laurel, MD), a NIH/3T3 derived clone containing stably integrated Gli1-Luc reporter is used to detect chemical interference of the Shh pathway, by changes in the expression of the firefly Luc gene under the control of the Gli1 transcriptional response element. This cell line was used to screen Tox21 libraries for identifying and prioritizing the potential developmental toxicants that interfere Shh pathway.
# 3T3 Gli1-Luc cells were dispensed at 2,000 per well in 5uL of culture medium into white solid bottom 1536-well plates (Greiner Bio-One, Monroe, NC) using a Multidrop Combi (Thermo Scientific, Waltham, MA) dispenser. The assay plates were incubated at 37 C and 5% CO2 for 4hr, and then 23nL of compounds dissolved in DMSO and positive control were transferred using a Pintool station (Wako, San Diego, CA). The assay plates were incubated at 37C and 5% CO2 for 24hr. For luciferase read, 4uL of Amplite Luciferase reporter gene assay reagent (AAT Bioquest, Inc. Sunnyvale, CA) was added to each well of the assay plates using Flying Reagent Dispenser (FRD, Aurora Discovery, San Diego, CA) and incubated at room temperature for 30min. The luminescence signal was measured using a ViewLux plate reader (Perkin Elmer, Shelton, CT).
# On the % scale 0 is the no-effect control and ±100 the full control effect.
Structure (SMILES),activity change,outcome
CCC(C)S (stereo not given),-0.25% [at 3.27 µM],–
CCc1cccc2c(CCO)c[nH]c12,0.28% [at 42.5 µM],–
COc1ccc(CCN(C)CCCC(C#N)(c2cc(OC)c(OC)c(OC)c2)C(C)C)cc1OC (stereo not given),-1.6% [at 42.5 µM],–
N[C@H](C(=O)O)c1ccc(O)cc1,-0.267% [at 18.9 µM],–
O=C(O)c1ccccc1OP(=O)(O)O,-0.366% [at 42.5 µM],–
O=C(O)CN(CCOCCOCCN(CC(=O)O)CC(=O)O)CC(=O)O,-0.0947% [at 0.349 µM],–
C=CCOCC(CC)(CO)COCC=C,-1.9%,–
CCCCCSCCCCC,0.579%,–
COC(=O)c1c(Cl)c(Cl)c(C(=O)OC)c(Cl)c1Cl,–,inactive
O=C1CCCCCCCCCCCN1,–,inactive
c1ccc([C@H]2CN3CCSC3=N2)cc1,0.0567% [at 42.5 µM],–
CC(C)CNCC(C)C,0.706%,–
CCC(C)C1CCCCC1=O (stereo not given),0.0589%,–
CC(=O)OC/C=C(\C)CC/C=C(\C)CCC=C(C)C,–,inactive
C=C[Si](OC(=C)C)(OC(=C)C)OC(=C)C,0.0049%,–
OCCCC1CCCCC1,-0.0925%,–
Cc1cc(O)cc2c1O[C@](C)(CCC[C@H](C)CCC[C@H](C)CCCC(C)C)CC2,0.233% [at 42.5 µM],–
CC(=O)N(CC(O)CO)c1c(I)c(C(=O)NCCO)c(I)c(C(=O)NCC(O)CO)c1I (stereo not given),0.102% [at 42.5 µM],–
CCn1nc(C(=O)O)c(=O)c2cc3c(cc21)OCO3,-0.0689% [at 42.5 µM],–
O=c1cc(-c2ccccc2)oc2ccccc12,2.95%,–

Structure (SMILES),activity change,outcome
NC(=O)c1ccc(N)cc1,0.0785%,–
CCCC(=O)O[C@]1(C(=O)CO)CC[C@H]2[C@@H]3CCC4=CC(=O)CC[C@]4(C)[C@H]3[C@@H](O)C[C@@]21C,0.153% [at 42.5 µM],–
COC(=O)c1ccc(C)cc1C1=NC(C)(C(C)C)C(=O)N1 (stereo not given),-0.176%,–
C[C@H]1C[C@@H](O)CC(C)(C)C1,-0.518%,–
COc1c(N2C[C@@H]3CCCN[C@@H]3C2)c(F)cc2c(=O)c(C(=O)O)cn(C3CC3)c12,-1.82% [at 42.5 µM],–
Cc1[nH]c(=O)c(C#N)cc1-c1ccc2nccn2c1,-1.37% [at 42.5 µM],–
OC(CCN1CCCCC1)(c1ccccc1)C1CC2C=CC1C2 (stereo not given),-1.6% [at 42.5 µM],–
NS(=O)(=O)c1cc(C(=O)NN2C[C@H]3[C@H]4CCC(C4)[C@H]3C2)ccc1Cl,0.102% [at 42.5 µM],–
NS(=O)(=O)c1ccc(C(=O)O)cc1,0.447% [at 42.5 µM],–
CN1CCN(c2cc3c(cc2F)c(=O)c(C(=O)O)cn3-c2ccc(F)cc2)CC1,-1.21% [at 42.5 µM],–
O=C1CCCN1C1CCCCC1,-0.66%,–
COc1cc(C(=O)N2CCCCCCC2)cc(OC)c1OC,0.023% [at 42.5 µM],–
CCN(CC)CCOCCOC(=O)C1(c2ccccc2)CCCC1,-0.393% [at 42.5 µM],–
COC(=O)c1cc(C(=O)OC)cc(S(=O)(=O)O)c1,0.668%,–
CCOC(=O)[C@H](CCc1ccccc1)N[C@@H](C)C(=O)N1[C@H](C(=O)O)C[C@@H]2CCC[C@@H]21,-0.18% [at 42.5 µM],–
CCCCCCCCCCCCCC=O,-0.008% [at 8.39 µM],–
CC(C)(O)C(=O)c1ccccc1,0.245%,–
OC1CCCCC1c1ccccc1 (stereo not given),-1.7%,–
CS(=O)(=O)O,-0.948%,–
CC(=O)c1ccccc1O,1.71%,–
